The record followed here is PubChem BioAssay (Tox21).

“And” between values parts separate entries of the source, which are not always exact repeats. Identical values can stand only once. Inconclusive results are not listed. The source made the active and inactive calls. The call rests on the fitted dose curve; in most records, active means well fitted curve in the direction sought with a large enough effect in the repeat runs; inconclusive means weak or mixed curves; inactive means no such curve, though single readings can be large; an effect the other way counts as inactive or inconclusive.

Test [1] is described as follows: qHTS assay to identify small molecule antagonists of the glucocorticoid receptor (GR) signaling pathway - cell viability counter screen (AID 720693). Further: nearly all actives have a fitted effect of over 55% in size.
A short description of test [2]: qHTS assay for identifying genotoxic compounds that show differential cytotoxicity against isogenic chicken DT40 cell lines with known DNA damage response pathways - wild type cell line (AID 743012). Further: nearly all actives have a fitted effect of over 60% in size. The essentials: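 Cytotoxicity in repair-proficient parental chicken DT40 cells serves as the comparator for Rad54/Ku70- and Rev3-deficient lines. Cells were exposed to compounds for 40 h at 37 C/5% CO2, and ATP-based luminescence (CellTiter-Glo) measured viability.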
(In qHTS, concentration-response curves come from the screen itself.)

A short description of test [3]: qHTS assay for identifying genotoxic compounds that show differential cytotoxicity against isogenic chicken DT40 cell lines with known DNA damage response pathways - Rev3 mutant cell line (AID 743014). Further: nearly all actives have a fitted effect of over 55% in size.
Test [4] can be described thus: qHTS assay for identifying genotoxic compounds that show differential cytotoxicity against isogenic chicken DT40 cell lines with known DNA damage response pathways - Rad54/Ku70 mutant cell line (AID 743015). Further: nearly all actives have a fitted effect of over 60% in size.
A short description of test [5]: qHTS assay to identify small molecule antagonists of the androgen receptor (AR) signaling pathway - cell viability counter screen (AID 743033; further: nearly all actives have a fitted effect of over 45% in size).
A short description of test [6]: qHTS assay to identify small molecule antagonists of the androgen receptor (AR) signaling pathway using the MDA cell line - cell viability counter screen (AID 743041; further: nearly all actives have a fitted effect of over 45% in size). The essentials: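 qHTS viability read-out; MDA-kb2 AR-luc; R1881-stimulated; 16 h exposure at 37C, 0% CO2; CellTiter-Fluor, 30 min; fluorescence intensity.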
Potency means the concentration at half of the fitted maximal effect.

Turning to `C=CC[N@@+]12CC[C@@]34c5ccccc5N5/C=C6/[C@H]7C[C@H]8[C@@]9(CC[N@@+]8(CC=C)C/C7=C/CO)c7ccccc7N(/C=C(/[C@@H](C[C@@H]31)/C(=C\CO)C2)[C@H]54)[C@@H]69`, the Potency result in test [1], in test [2], in test [3], in test [4], in test [5] and in test [6] was “inactive” each time.

On to `O=C(N[C@H](CO)[C@H](O)c1ccc([N+](=O)[O-])cc1)C(Cl)Cl`, for which the Potency result in test [1], in test [5] and in test [6] was “inactive” in each case. Besides, the Potency in test [2] is 5.96 µM (active) and 15.4 µM (active); in test [3], 7.5 µM (active) and 17.2 µM (active); in test [4], 8.41 µM (active) and 19.7 µM (active).

As to `NCC(O)CC(=O)O` (configuration not stated), the Potency entry in test [1], in test [2], in test [3], in test [4], in test [5] and in test [6] was “inactive” each time.

Regarding `Cc1ncc(C[n+]2csc(CCOP(=O)(O)O)c2C)c(N)n1`, the Potency entry in test [1], in test [2], in test [3], in test [4], in test [5] and in test [6] was “inactive” throughout.

Turning to `OCl`, the Potency entry in test [1], in test [2], in test [3], in test [4], in test [5] and in test [6] was “inactive” throughout.

With `CO[C@H]1C[C@H](O[C@H]2[C@H](C)[C@@H](O[C@@H]3O[C@H](C)C[C@H](N(C)C)[C@H]3O)[C@@H](C)C[C@]3(CO3)C(=O)[C@H](C)[C@@H](O)[C@@H](C)[C@@H](C)OC(=O)[C@@H]2C)O[C@@H](C)[C@@H]1O`, the Potency entry in test [1], in test [2], in test [3], in test [4], in test [5] and in test [6] was “inactive” in each case.

As for `CCN1\C(=C/C=C/C=C/c2sc3ccccc3[n+]2CC)Sc2ccccc21`, the Potency is 23.9 µM (active) and 21.3 µM (active) in test [1]; 133 nM (active) and 298 nM (active) in test [2]; 237 nM (active) and 841 nM (active) in test [3]; 168 nM (active) and 335 nM (active) in test [4]; 2.68 µM (active) and 8.49 µM (active) in test [5]; 1.68 µM (active) and 5.96 µM (active) in test [6].

Regarding `O=C[C@H](O)[C@@H](O)[C@@H](O)[C@H](O)CO`, the Potency entry in test [1], in test [2], in test [3], in test [4], in test [5] and in test [6] was “inactive” each time.

Regarding `O=C1CCC(c2ccc(-n3ccnc3)cc2)=NN1`, the Potency result in test [1], in test [2], in test [3], in test [4], in test [5] and in test [6] was “inactive” each time.

`O=[N+]([O-])c1ccc(O)c2ncccc12`: in test [1], the Potency entry was “inactive”. The Potency was 2.98 µM (active) in test [2]; 2.66 µM (active) in test [3]; 5.31 µM (active) in test [4]; 10.7 µM (active) in test [5]; 11.9 µM (active) in test [6].

As to `NC(=S)NS(=O)(=O)c1ccc(N)cc1`, the Potency result in test [1], in test [2], in test [3], in test [4], in test [5] and in test [6] was “inactive” throughout.

As for `CC(=NCc1ccccc1)c1ccccc1O`, the Potency result in test [1], in test [2], in test [3], in test [4], in test [5] and in test [6] was “inactive” each time.

Take `NC(=O)CC[C@@H]1NC(=O)[C@H](Cc2ccccc2)NC(=O)[C@H](Cc2ccc(O)cc2)NC(=O)[C@@H](N)CSSC[C@@H](C(=O)N2CCC[C@H]2C(=O)N[C@@H](CCCN=C(N)N)C(=O)NCC(N)=O)NC(=O)[C@H](CC(N)=O)NC1=O`: the Potency entry in test [1], in test [2], in test [3], in test [4], in test [5] and in test [6] was “inactive” in each case.

`CC1(C)S[C@@H]2[C@H](NC(=O)[C@@H](NC(=O)N3CCNC3=O)c3ccccc3)C(=O)N2[C@H]1C(=O)O`: the Potency result in test [1], in test [2], in test [3], in test [4], in test [5] and in test [6] was “inactive” each time.

For `Cc1cc(Br)ccc1NC(=O)CCl`, the Potency in test [1] is 43.6 µM (active); in test [2] it was 5.45 µM (active); in test [3], 5.45 µM (active); in test [4], 1.54 µM (active); in test [5], 24.5 µM (active); in test [6] it was 48.6 µM (active).

Take `CO/N=C(\C(=O)N[C@@H]1C(=O)N2C(C(=O)O)=C(COC(C)=O)CS[C@H]12)c1csc(N)n1` (stereo in doubt): the Potency result in test [1], in test [2], in test [3], in test [4], in test [5] and in test [6] was “inactive” in each case.

For the compound `O=C1c2ccccc2CN2C(=O)c3ccccc3CN12`, the Potency entry in test [1], in test [2], in test [3], in test [4], in test [5] and in test [6] was “inactive” throughout.

In the case of `CC(C)CCC[C@@H](C)[C@H]1CC[C@H]2[C@@H]3CC=C4C[C@@H](O)CC[C@]4(C)[C@H]3CC[C@]12C`, the Potency entry in test [1], in test [2], in test [3], in test [4], in test [5] and in test [6] was “inactive” each time.

`CO/N=C(\C(=O)N[C@@H]1C(=O)N2C(C(=O)[O-])=C(C[n+]3cccc4c3CCC4)CS[C@H]12)c1csc(N)n1`: the Potency result in test [1], in test [2], in test [3], in test [4], in test [5] and in test [6] was “inactive” in each case.

Consider `Cc1ccc(Cl)c(N)c1Cl`, for which the Potency result in test [1], in test [4], in test [5] and in test [6] was “inactive” throughout. Besides, the values for the Potency in test [2] and in test [3] were 61.1 µM (active) and 68.6 µM (active), respectively.

As for `CCOC(=O)COc1ccc2c(=O)cc(-c3ccccc3)oc2c1`, the Potency entry in test [1], in test [3], in test [5] and in test [6] was “inactive” throughout. Moreover, the Potency in test [2] and in test [4] was 29.8 µM (active) in each case.

On to `Cc1onc(-c2c(F)cccc2Cl)c1C(=O)N[C@@H]1C(=O)N2[C@@H]1SC(C)(C)[C@@H]2C(=O)O`, for which the Potency result in test [1], in test [2], in test [3], in test [4], in test [5] and in test [6] was “inactive” each time.
